Screens (PubChem BioAssay)
Shiga inhibitor: A qHTS for Small Molecule Inhibitors of Shiga Toxin | Vero cells, Shiga toxin protein synthesis inhibition reporter | inhibition, % at 38.7 µM | actives 9.2% (n = 290,000) | AID 2315, 2010; in the data active = inhibition mostly above about 28%, no sharp cut-off; inactive = mostly below about 43%
HCV inh: qHTS Assay for Inhibitors of Hepatitis C Virus (HCV). Potency, µM (highest dose often 41.8 µM), most hits filed as inhibitors. Huh7.5.1 HCVcc-Cre infection, luciferase reporter, 44 h. actives 3.4% (n = 340,000)
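Reporter virus HCVcc-Cre (~0.5 moi) infects cells exposed to compound; seeding density 1,000 cells/well with 4 h settling beforehand. Luminescence, 15 sec read, taken 44 h post-infection following a 15 min RT substrate incubation.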
Pf growth 96h: Primary qHTS for delayed death inhibitors of the malarial parasite plastid, 96 hour incubation | P. falciparum luciferase reporter growth, 96 h | Potency, µM (series often up to 28.7 µM), usual class: inhibitors | actives 6.9% (n = 320,000)
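Two-generation exposure (96 h) targets delayed-death phenotype. Reporter parasites carrying integrated firefly luciferase, in red cells at 2% hematocrit and 0.05% parasitemia final, kept at 37 C, 5% CO2; luminescence loss indicates inhibition.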
HCMV antiviral: qHTS Assay for inhibitors of the human cytomegalovirus (HCMV); actives 4.5% (n = 410,000); activity change, negative = inhibition, % at 57.5 µM; HFF cells, HCMV-luciferase reporter, 72 h; active compounds read low; in the data active = activity change below about -60%; inconclusive = no clear call, values can overlap the other calls; inactive = above about -39%
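Screen run at 2 compound doses on HFFs infected with reporter HCMV, MOI 1 PFU/cell. Luciferase activity from cell lysates at 72 h post infection gave inhibition relative to buffer-only and Salinomycin wells.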
CHX counter: Cycloheximide Counterscreen for Small Molecule Inhibitors of Shiga Toxin; cell reporter, cycloheximide protein synthesis inhibition counterscreen; max response, %; actives 12% (n = 300,000); in the data active = max response mostly above about 13%, no sharp cut-off; inactive = mostly below about 14%; note: read at 38.3 µM for the half of the compounds with a filed dose
Pf growth 48h: Primary qHTS for delayed death inhibitors of the malarial parasite plastid, 48 hour incubation; P. falciparum luciferase growth in erythrocytes, 48 h; actives 5.9% (n = 310,000); AID 504832, 2011; Potency, µM (highest dose often 28.7 µM), usual class: inhibitors
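Luminescence readout; reporter = integrated firefly luciferase in P. falciparum. RBC culture at 2% hematocrit, 0.1% parasitemia final, 37 C/5% CO2; decreased signal taken as growth inhibition.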
Of the large screens only hits and unclear results are named; the others gave an inactive call. Hits are enriched below; roughly 21% of the tested compounds scored in any of these assays. Unless noted, calls come from the whole dose curve; as a rule, active = well fitted inhibition curve with a large enough effect; inconclusive = small, poorly fitted or top-dose-only effect, or another doubt; inactive = no such curve, though single readings can be large or run the other way.

O=C(NNC(=S)NCCc1ccccc1)c1ccc(Br)s1	Pf growth 96h 9.3µM
CCNc1nc2c(c(=O)n(C)c(=O)n2C)n1CCCc1ccccc1	HCV inh inconclusive
O=C(NCCc1ccncc1)Nc1ccccc1Cl	Pf growth 96h inconclusive
CC(C)(C)c1ccc(C(=O)NC(=S)NNC(=O)c2cccs2)cc1	HCV inh inconclusive, Pf growth 96h inconclusive
COc1cc(C(=O)Nc2ccc(NC(=O)c3ccc(C(C)(C)C)cc3)cc2)cc(OC)c1OC	none (no result: Shiga inhibitor, HCV inh, Pf growth 96h, CHX counter, Pf growth 48h)
COc1cc(C(=O)N/N=C(\C)c2ccccn2)cc(OC)c1OC	HCMV antiviral -88.0
Cc1nnc(N/N=C/c2ccccc2C(F)(F)F)n1N	none
COc1ccc(CN2C(=O)C(CC(=O)NCCCCc3ccccc3)CC(C(=O)N(C(C)C)C(C)C)=C2C)cc1 (centres undefined)	none (no result: Shiga inhibitor, HCV inh, Pf growth 96h, CHX counter, Pf growth 48h)
CCN1C(=O)C2(c3ccccc31)c1c(oc3ccc(F)cc3c1=O)C(=O)N2CCCOC (centres undefined)	none (no result: Shiga inhibitor, HCV inh, Pf growth 96h, CHX counter, Pf growth 48h)
COCc1cc(/C=N\NC(=O)c2ccc(Cl)cc2)ccc1OC	none
COc1ccc(N(CC(=O)Nc2cccc(N(C)S(C)(=O)=O)c2)S(=O)(=O)c2ccc(C)cc2)cc1	HCV inh inconclusive, Pf growth 96h inconclusive, Pf growth 48h inconclusive
CC(C)(C)OC(=O)NCCCCCNC(=O)c1[nH]cnc1C(=O)N[C@@H](CCCCNC(=O)OC(C)(C)C)C(=O)OC(C)(C)C	HCV inh inconclusive, Pf growth 48h 9.28µM (no result: HCMV antiviral)
OCCCn1c(-c2ccccc2)csc1=Nc1ccccc1	Shiga inhibitor 73, HCV inh inconclusive, Pf growth 96h inconclusive, Pf growth 48h inconclusive
O=C(Nc1nccc(-c2cccs2)n1)c1ccccc1Cl	Shiga inhibitor 53, CHX counter 32
COc1ccc(/C=N/NC(=O)c2ccc(OC)c(OC)c2)cc1COc1c(F)c(F)c(F)c(F)c1F	HCV inh 3.5µM
CCOC(=O)c1ccc(NC(=O)c2cc3c(=O)n(C)c4ccccc4c3n2C)cc1	none (no result: Shiga inhibitor, HCV inh, Pf growth 96h, CHX counter, Pf growth 48h)
O=C(NNC(=O)c1cccs1)c1ccc(F)cc1	Shiga inhibitor 50, CHX counter 22
CCCCCc1ccc(OCCOCCn2c[n+](C)c3ccccc32)c(CCCCC)c1	HCV inh 10µM, Pf growth 48h 2.94µM (no result: HCMV antiviral)
COc1ccc(N=c2scc(-c3ccc(OC)cc3)n2CCO)cc1	HCV inh 6.3µM, HCMV antiviral -74, CHX counter 30
CSc1nc2ccc(NC(=O)C3CCCO3)cc2s1 (centres undefined)	Shiga inhibitor 112, Pf growth 96h inconclusive, CHX counter 40
CSc1ccccc1OCc1cc(C(=O)NCC(C)Oc2cccnc2)no1 (centres undefined)	none (no result: Shiga inhibitor, HCV inh, Pf growth 96h, CHX counter, Pf growth 48h)
Nc1nc2c(c(=O)[nH]1)CN(Cc1ccccc1)CC2	none (no result: Shiga inhibitor, CHX counter)
COc1ccccc1OCC(=O)Nc1ccc(C(=O)Nc2ccccc2C(=O)O)cc1	none (no result: Shiga inhibitor, HCV inh, Pf growth 96h, CHX counter, Pf growth 48h)
COCCN1C(=O)N(c2cccc(C)c2)C(=O)C1CC(=O)Nc1ccc(OC)cc1 (centres undefined)	Pf growth 48h inconclusive
CC(=O)/C(C#N)=C1\NC(=O)C(Cc2ccccc2Cl)S1 (centres undefined)	Pf growth 96h inconclusive, HCMV antiviral -94.9
COc1ccc(Sc2cccc(Cl)c2)c(C(=O)O)c1	none (no result: Shiga inhibitor, HCV inh, Pf growth 96h, CHX counter, Pf growth 48h)
CC(=O)N(Cc1cccs1)Cc1cc2cc(C)c(C)cc2nc1Cl	HCV inh inconclusive, Pf growth 96h inconclusive
CC[C@@H](C)C(NC(=O)OC(C)(C)C)c1cn([C@@H](Cc2cc3ccccc3[nH]2)C(=O)N2CCN(C(=O)OC(C)(C)C)CC2)nn1 (some centres undefined)	HCV inh inconclusive, Pf growth 96h 3.7µM, Pf growth 48h inconclusive
COc1ccc2c(c1)Cc1sc(NC(=O)c3ccccc3C)nc1-2	none (no result: Shiga inhibitor, HCV inh, Pf growth 96h, CHX counter, Pf growth 48h)
Oc1ccc(/C=N/NC(=S)Nc2cccnc2)c(O)c1	Shiga inhibitor 51.6, HCV inh inconclusive, CHX counter 28.6, Pf growth 48h 6.57µM
Cc1ccc(C(c2c(O)cc(C)n(Cc3ccco3)c2=O)N2CCC(C)CC2)cc1 (centres undefined)	none (no result: Shiga inhibitor, HCV inh, Pf growth 96h, CHX counter, Pf growth 48h)
Cc1ccc2c(c1)C(=O)C(=O)N2CC(=O)OC(C)C	Pf growth 96h 0.029µM
CCOc1cc(C)nc(NCCc2ccc(OC)c(OC)c2)n1	HCV inh inconclusive, Pf growth 96h inconclusive
COCCN1CSC(=S)N(Cc2ccco2)C1	none (no result: Pf growth 96h)
COc1ccc(C2=NN(C(=O)CSc3nc(=O)n4cccc(C)c4n3)C(c3ccc(C)cc3)C2)cc1 (centres undefined)	HCV inh inconclusive, Pf growth 96h inconclusive, HCMV antiviral inconclusive, Pf growth 48h 11.7µM (no result: Shiga inhibitor, CHX counter)
COc1ccc(OC)c(/C=C/C(=O)c2ccc(Cl)cc2)c1	HCV inh inconclusive
CS(=O)(=O)NCCCNc1ccc(C(F)(F)F)cc1[N+](=O)[O-]	Pf growth 48h inconclusive
COCCn1ccc2c(OCC(=O)Nc3cccc(C(F)(F)F)c3)cccc2c1=O	none (no result: Shiga inhibitor, HCV inh, Pf growth 96h, CHX counter, Pf growth 48h)
Cc1ccc(-n2nnnc2CN2CCCCC2)cc1	Pf growth 96h 2.08µM
COc1ccc(-c2csc(NC(=S)NC(=O)c3ccc(S(=O)(=O)N(C)C)cc3)n2)cc1OC	HCV inh inconclusive, Pf growth 96h inconclusive, HCMV antiviral inconclusive, Pf growth 48h 13µM
OC(COc1ccccc1)CN1CCN(C(c2ccccc2)c2ccccc2)CC1 (centres undefined)	HCV inh 7.94µM, Pf growth 48h inconclusive
CCOc1ccccc1NC(=O)[C@@H](NC(=O)c1cccc(S(=O)(=O)N2CCOCC2)c1)C(C)C	Pf growth 96h inconclusive, Pf growth 48h 13µM
COc1cccc(Cn2c(C)c(CNCc3cccc(C)c3)c(C(=O)O)c2C)c1	none (no result: Shiga inhibitor, HCV inh, Pf growth 96h, CHX counter, Pf growth 48h)
CCC(C(=O)Nc1nccs1)c1ccccc1 (centres undefined)	Pf growth 48h inconclusive
O=C(N/N=C/c1cc(Br)c(O)c(Br)c1)C1CC1	none
Cc1cccn2c(=O)c3cc(C(=O)NCC4CCCO4)c(=N)n(CCc4ccccc4)c3nc12 (centres undefined)	Pf growth 96h inconclusive, Pf growth 48h 4.65µM
CN(c1cccc(NC(=O)CN(c2cccc(Cl)c2)S(=O)(=O)c2ccccc2)c1)S(C)(=O)=O	HCV inh 11µM, Pf growth 96h inconclusive, HCMV antiviral inconclusive, Pf growth 48h inconclusive
COc1ccccc1N(C)c1cc2c(c3c1ccn3C)C1CCC2C1 (centres undefined)	HCMV antiviral -89 (no result: Shiga inhibitor, HCV inh, Pf growth 96h, CHX counter, Pf growth 48h)
CCc1cccc2[nH]c3cc([N+](=O)[O-])ccc3c12	HCV inh inconclusive, Pf growth 96h inconclusive, HCMV antiviral -61.2, Pf growth 48h inconclusive
COc1ccccc1NC(=O)Cc1csc(NC(=S)Nc2ccc(C)cc2)n1	HCV inh inconclusive, Pf growth 96h 10µM, HCMV antiviral -102, Pf growth 48h inconclusive
Cn1cc(Br)c(C(=O)N/N=C/c2cc3ccccc3nc2Cl)n1	Shiga inhibitor 50, Pf growth 96h inconclusive, CHX counter 15
S=C(NCCc1ccccc1)Nc1ccc(Br)cn1	Pf growth 96h 8.3µM, HCMV antiviral -102
CCCc1cc(=O)[nH]c(SCC(=O)N2CC3(C)CC2CC(C)(C)C3)n1 (centres undefined)	Pf growth 96h inconclusive, Pf growth 48h inconclusive (no result: Shiga inhibitor, CHX counter)
COc1ccc(/C=N/NC(=O)c2nc(Cl)c(Cl)c(N)c2Cl)cc1COc1ccccc1F	HCV inh inconclusive, Pf growth 96h inconclusive, Pf growth 48h inconclusive
COc1ccc(C(=O)COC(=O)CCN2C(=O)C3C4C=CC(C5CC45)C3C2=O)cc1 (centres undefined)	none (no result: HCV inh)
O=C(Nc1ccc(S(=O)(=O)N2CCCCCC2)cc1)c1cc(=O)c2ccccc2o1	none (no result: Shiga inhibitor, HCV inh, Pf growth 96h, CHX counter, Pf growth 48h)
Cn1cccc1C(=O)OCC(=O)Nc1ccc2c(c1)CCC2	none
CCN(c1cccc(C)c1)S(=O)(=O)c1ccc(-c2cc(C)no2)s1	Pf growth 96h 12µM, HCMV antiviral -65, Pf growth 48h inconclusive
COc1ccc(-n2nc3cc(C)c(N)c(Br)c3n2)cc1	Shiga inhibitor 128, HCV inh inconclusive, Pf growth 96h inconclusive, CHX counter 63
